Assay [1] can be described thus: antimalarial activity against Dd2 strain (AID 2302;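 active = growth inhibition above 50% at the single 2 µM test dose, taken to imply half-maximal potency below 2 µM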;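 note: 0% = DMSO untreated growth and 100% = chloroquine plus artemisinin killed control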). To be noted: P. falciparum Dd2 in RBCs, LDH growth readout, 72 h; at 2 µM; hits give high values.
The nature of assay [2]: human hepatoma cell viability loss – ATP luminescence, cytotoxicity control for P. falciparum antimalarial project, primary screen (AID 2303;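 active = inhibition above 50%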;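 note: 0% = DMSO wells and 100% = digitonin-killed cells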). To be noted: HepG2 viability, 24-48 h, at 10 µM, hits give high values.
The target in assay [3] is L-lactate dehydrogenase (Plasmodium falciparum (isolate CDC / Honduras)) (UniProt Q27743). Nature of the assay: PfLDH activity inhibition – cell lysate, 3D7 strain, counter-screen for P. falciparum growth inhibition project (AID 2304).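 Note: 0% = vehicle and 100% = reference inhibitor.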 As to conditions: P. falciparum 3D7 crude extract, LDH APAD/NBT absorbance; at 2 µM; hits give high values. Background: The purpose of a counterscreen is to sort out artefacts and off-target activity.
Chain of L-lactate dehydrogenase (Plasmodium falciparum (isolate CDC / Honduras)) (Q27743 whole entry, looked up): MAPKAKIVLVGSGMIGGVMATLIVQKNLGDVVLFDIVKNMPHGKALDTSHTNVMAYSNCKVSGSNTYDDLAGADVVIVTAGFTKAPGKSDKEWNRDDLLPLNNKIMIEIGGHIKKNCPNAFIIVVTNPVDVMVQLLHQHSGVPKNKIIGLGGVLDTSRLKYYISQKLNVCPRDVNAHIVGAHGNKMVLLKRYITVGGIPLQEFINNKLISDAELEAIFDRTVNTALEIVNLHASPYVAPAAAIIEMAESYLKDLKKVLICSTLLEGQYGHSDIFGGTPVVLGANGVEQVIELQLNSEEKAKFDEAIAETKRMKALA

A short description of assay [4]: inhibition of 3D7 malaria parasite growth – strain 3D7 (AID 2306).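 Note: 0% = DMSO wells and 100% = chloroquine plus artemisinin control wells.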 To be noted: P. falciparum 3D7 erythrocytic growth, LDH absorbance, 72 h; at 2 µM; hits give high values.
For assay [5], the target named is Calcium-dependent protein kinase 1 (Plasmodium falciparum (isolate 3D7)) (UniProt P62344). Put plainly: PfCDPK1 kinase inhibitors, biochemical, TCAMS library (AID 1159585; cut-off not given, nearly all actives have IC50 up to about 0.98 µM;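 note: inhibitors leave more ATP so luminescence rises with inhibition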). To be noted: recombinant PfCDPK1, Kinase-Glo ATP depletion luminescence. (Kinase-Glo measures the ATP left after a reaction by luminescence.)
Chain of Calcium-dependent protein kinase 1 (Plasmodium falciparum (isolate 3D7)) (P62344 whole entry, looked up): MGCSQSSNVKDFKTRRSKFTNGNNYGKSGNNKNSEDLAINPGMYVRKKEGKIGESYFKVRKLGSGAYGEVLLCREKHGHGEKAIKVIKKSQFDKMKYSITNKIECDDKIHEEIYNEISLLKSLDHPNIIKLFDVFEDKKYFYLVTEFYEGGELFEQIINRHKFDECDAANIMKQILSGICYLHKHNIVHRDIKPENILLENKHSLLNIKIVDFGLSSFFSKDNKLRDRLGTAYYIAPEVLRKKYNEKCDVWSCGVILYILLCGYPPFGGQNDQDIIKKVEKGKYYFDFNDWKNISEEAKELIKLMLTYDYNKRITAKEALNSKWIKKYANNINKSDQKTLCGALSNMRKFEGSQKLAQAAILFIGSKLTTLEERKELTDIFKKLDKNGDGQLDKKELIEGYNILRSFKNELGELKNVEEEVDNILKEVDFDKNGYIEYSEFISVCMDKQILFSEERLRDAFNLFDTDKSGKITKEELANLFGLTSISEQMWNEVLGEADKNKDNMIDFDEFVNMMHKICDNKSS
Assay [6] concerns the target Plasmodium falciparum protein kinase 6 (PK6, PF3D7_1337100) (UniProt Q8IDW1). Nature of the assay: PfPK6 kinase inhibitors, biochemical, TCAMS library (AID 1159586). As to conditions: recombinant PfPK6, Kinase-Glo ATP depletion luminescence.
The target in assay [7] is Protein kinase 7 (PK7), Plasmodium falciparum 3D7 (PF3D7_0213400) (UniProt Q7YTF7). Nature of the assay: inhibition of Plasmodium PK7 catalytic activity – biochemical, TCAMS antimalarial set, Kinase-Glo luminescence (AID 1159587). To be noted: recombinant PfPK7, Kinase-Glo ATP depletion luminescence.
Chain of Protein kinase 7 (PK7), Plasmodium falciparum 3D7 (PF3D7_0213400) (Q7YTF7 1-343): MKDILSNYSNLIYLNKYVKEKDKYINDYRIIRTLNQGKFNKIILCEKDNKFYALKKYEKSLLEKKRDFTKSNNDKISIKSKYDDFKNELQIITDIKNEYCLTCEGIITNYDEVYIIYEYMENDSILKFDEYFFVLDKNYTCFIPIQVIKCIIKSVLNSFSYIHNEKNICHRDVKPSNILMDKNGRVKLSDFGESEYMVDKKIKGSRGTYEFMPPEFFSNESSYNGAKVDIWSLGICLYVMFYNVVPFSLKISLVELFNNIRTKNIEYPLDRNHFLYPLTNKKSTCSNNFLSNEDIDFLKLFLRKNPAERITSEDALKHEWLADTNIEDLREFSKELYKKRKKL
Assay [8] concerns the target Calcium-dependent protein kinase 4 (Plasmodium falciparum (isolate 3D7)) (UniProt Q8IBS5). Put plainly: PfCDPK4 kinase inhibitors, biochemical, TCAMS library (AID 1159588; cut-off not given, nearly all actives have IC50 up to about 0.91 µM). As to conditions: recombinant PfCDPK4, Kinase-Glo ATP depletion luminescence.

Values without a mark were called inactive. For some of these results: Potency and affinity values are given separately. Calls of active or inactive are those of the source. Unless noted, the rule behind the calls is not given here.

This passage reports growth inhibition, inhibition and outcome results from PubChem BioAssay.

Chain of Calcium-dependent protein kinase 4 (Plasmodium falciparum (isolate 3D7)) (Q8IBS5 whole entry, looked up): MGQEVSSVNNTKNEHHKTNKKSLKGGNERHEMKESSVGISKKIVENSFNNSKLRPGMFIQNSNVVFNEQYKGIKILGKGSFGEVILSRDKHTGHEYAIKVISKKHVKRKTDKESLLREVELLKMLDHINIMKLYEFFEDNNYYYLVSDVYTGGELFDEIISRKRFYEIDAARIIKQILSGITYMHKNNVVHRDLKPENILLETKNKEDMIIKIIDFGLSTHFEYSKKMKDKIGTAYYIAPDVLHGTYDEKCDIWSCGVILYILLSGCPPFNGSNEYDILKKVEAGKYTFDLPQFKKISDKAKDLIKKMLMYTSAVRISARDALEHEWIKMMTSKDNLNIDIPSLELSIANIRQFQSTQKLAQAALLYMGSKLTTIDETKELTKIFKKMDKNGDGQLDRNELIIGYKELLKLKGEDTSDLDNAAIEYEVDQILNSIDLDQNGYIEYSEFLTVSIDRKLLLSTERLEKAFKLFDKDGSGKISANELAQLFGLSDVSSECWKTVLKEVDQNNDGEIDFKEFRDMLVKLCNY
Chain of Plasmodium falciparum protein kinase 6 (PK6, PF3D7_1337100) (Q8IDW1 1-305): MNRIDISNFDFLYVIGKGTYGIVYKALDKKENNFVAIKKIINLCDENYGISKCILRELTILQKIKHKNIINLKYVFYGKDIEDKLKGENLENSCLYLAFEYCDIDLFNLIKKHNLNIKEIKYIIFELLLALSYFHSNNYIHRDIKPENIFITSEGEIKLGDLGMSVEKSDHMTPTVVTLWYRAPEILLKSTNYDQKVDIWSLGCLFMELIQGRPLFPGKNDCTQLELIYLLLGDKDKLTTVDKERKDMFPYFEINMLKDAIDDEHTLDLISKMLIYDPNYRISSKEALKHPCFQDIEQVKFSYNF

In the case of `Cn1ccnc1CNC(=O)c1ccc(-c2cccc(-c3nc4ccc(C(F)(F)F)cc4[nH]3)c2)cc1`, the figures for the growth inhibition in assay [1] and in assay [4] were 80% (active) and 101% (active), respectively. Also, the inhibition was 20% in assay [2] and 3% in assay [3]. The outcome in assay [5], in assay [6], in assay [7] and in assay [8] was inactive.

Take `O=C(NCCCCN1CCC[C@@H]2c3cccc(O)c3CC[C@@H]21)c1ccc(-c2ccccc2)cc1`: the growth inhibition in assay [1] was 4%; in assay [4], 93% (active). The inhibition in assay [2] is 18%; in assay [3] it was 3%. Besides, the result in assay [5], in assay [6], in assay [7] and in assay [8] was inactive.

Regarding `O=C(NCCNc1noc(-c2sccc2Br)n1)c1ccc(Cl)cc1`, the growth inhibition in assay [1] was 1%; in assay [4] it was 93% (active). The inhibition is -5% in assay [2] and 2% in assay [3]. Moreover, the outcome in assay [5], in assay [6], in assay [7] and in assay [8] was inactive.

Take `Cc1noc(-c2ccc(O)cc2O)c1-c1ccc2c(c1)OCCCO2`: the growth inhibition was 99% (active) in assay [1] and 100% (active) in assay [4]. The inhibition in assay [2] was 8%; in assay [3] it was -4%. Besides, the result in assay [5], in assay [6], in assay [7] and in assay [8] was inactive.

As to `O=[N+]([O-])c1cccc(CNCC2CCN(Cc3ccc(-c4ccccc4)cc3)CC2)c1`, the growth inhibition was 91% (active) in assay [1] and 101% (active) in assay [4]. The inhibition in assay [2] was 28%; in assay [3], 6%. Moreover, the result in assay [5], in assay [6], in assay [7] and in assay [8] was inactive.

With `COc1cccc(CCNc2nc(NCc3ccccc3)c3cc(OC)c(OC)cc3n2)c1`, the figures for the growth inhibition in assay [1] and in assay [4] were 99% (active) and 100% (active), respectively. The inhibition is 20% in assay [2] and -6% in assay [3]. Moreover, the outcome in assay [5], in assay [6], in assay [7] and in assay [8] was inactive.

As for `O=C(Nc1nc(-c2cc(F)ccc2F)cs1)c1cncc(Br)c1`, the figures for the growth inhibition in assay [1] and in assay [4] were 3% and 85% (active), respectively. For the same compound, the results for the inhibition in assay [2] and in assay [3] were 16% and -4%, respectively. Moreover, the outcome in assay [5], in assay [6], in assay [7] and in assay [8] was inactive.

In the case of `Oc1ccccc1N1CCN(c2ccc(-c3nc4ccccc4[nH]3)cn2)CC1`, the growth inhibition in assay [1] was 50% (active); in assay [4], 97% (active). Further, the inhibition is -12% in assay [2] and -2% in assay [3]. The result in assay [5], in assay [6], in assay [7] and in assay [8] was inactive.

As to `O=C(Nc1cccc(C(F)(F)F)c1)c1cccc(S(=O)(=O)NC2CCCN(CC3CCCCC3)C2)c1` (stereo not given), the growth inhibition was 15% in assay [1] and 97% (active) in assay [4]. In addition, the inhibition in assay [2] is 18%; in assay [3], 1%. In addition, the outcome in assay [5], in assay [6], in assay [7] and in assay [8] was inactive.

For `O=C(C=Cc1ccc(Cl)c(Cl)c1)NCCCCCN1CCC(CCCNC(=O)c2ccc3c(c2)OCO3)CC1`, the values for the growth inhibition in assay [1] and in assay [4] were 64% (active) and 98% (active), respectively. The values for the inhibition in assay [2] and in assay [3] were 38% and -5%, respectively. Also, the result in assay [5], in assay [6], in assay [7] and in assay [8] was inactive.

For the compound `Oc1ccc2c(c1NCC1CCCCC1)CCCC2`, the growth inhibition in assay [1] and in assay [4] was 99% (active) in each case. Further, the figures for the inhibition in assay [2] and in assay [3] were 11% and 0%, respectively. Further, the outcome in assay [5], in assay [6], in assay [7] and in assay [8] was inactive.

On to `Oc1ccc2ccccc2c1CNC1CCCCCC1`, for which the growth inhibition in assay [1] was 33%; in assay [4], 83% (active). Moreover, the inhibition in assay [2] was 9%; in assay [3], 5%. Further, the outcome in assay [5], in assay [6], in assay [7] and in assay [8] was inactive.

On to `N#Cc1cccc(NC(=O)NC2CCN(CCCCCNC(=O)[C@@H]3C[C@H]3c3ccc(Cl)c(Cl)c3)CC2)c1`, for which the growth inhibition in assay [1] is -2%; in assay [4], 102% (active). Also, the inhibition in assay [2] is 36%; in assay [3] it was 3%. The outcome in assay [5], in assay [6], in assay [7] and in assay [8] was inactive.

As to `CCC(C)(C)n1c(C)cc2c3c(N)nc(N)nc3ccc21`, the growth inhibition in assay [1] is 85% (active); in assay [4], 97% (active). The figures for the inhibition in assay [2] and in assay [3] were 69% (active) and 1%, respectively. Moreover, the result in assay [5], in assay [6], in assay [7] and in assay [8] was inactive.

Consider `Cc1cccc(CNc2nc(C)cc(N[C@@H](Cc3ccccc3)C(=O)NC3CCCC3)n2)c1`, for which the growth inhibition in assay [1] was 97% (active); in assay [4], 100% (active). Further, the inhibition in assay [2] was 51% (active); in assay [3], -3%. Further, the result in assay [5], in assay [6], in assay [7] and in assay [8] was inactive.

On to `O=C(/C=C/c1ccc(Cl)c(Cl)c1)NCCCCCN1CCCC(CNC(=O)Nc2ccc(Oc3ccccc3)cc2)C1` (stereo not given), for which the growth inhibition in assay [1] was 6%; in assay [4] it was 99% (active). Besides, the inhibition in assay [2] is 26%; in assay [3], -2%. In addition, the result in assay [5], in assay [6], in assay [7] and in assay [8] was inactive.

In the case of `COc1ccc(-c2ccc(NC(=O)c3ccc(C#N)cc3)cc2)cc1CNC(C)C`, the values for the growth inhibition in assay [1] and in assay [4] were 38% and 100% (active), respectively. For the same compound, the inhibition was 19% in assay [2] and -3% in assay [3]. Also, the outcome in assay [5], in assay [6], in assay [7] and in assay [8] was inactive.

As for `COCCOc1cccc(CN2CCC(c3cc4nc(C)cc(C(F)(F)F)n4n3)C2)c1` (stereo not given), the growth inhibition in assay [1] is 74% (active); in assay [4] it was 85% (active). Also, the figures for the inhibition in assay [2] and in assay [3] were 25% and 2%, respectively. The result in assay [5], in assay [6], in assay [7] and in assay [8] was inactive.

Consider `O=[N+]([O-])c1cccc(C(Nc2ccccn2)c2ccc3cccnc3c2O)c1` (stereo not given), for which the figures for the growth inhibition in assay [1] and in assay [4] were 29% and 86% (active), respectively. For the same compound, the results for the inhibition in assay [2] and in assay [3] were 53% (active) and 0%, respectively. For the same compound, the result in assay [5], in assay [6], in assay [7] and in assay [8] was inactive.

In the case of `COc1ccc2nccc([C@@H](O)CN3CCC(NCc4ccc5c(c4)NC(=O)C(C)S5)CC3)c2c1` (stereo not given in full), the figures for the growth inhibition in assay [1] and in assay [4] were 72% (active) and 99% (active), respectively. Further, the inhibition in assay [2] is 7%; in assay [3], 2%. Moreover, the result in assay [5], in assay [6], in assay [7] and in assay [8] was inactive.

The term inhibition denotes the relative decrease from the control value, in per cent.
